TDP1 cell CPT: growth inhibition of DT40 Tdp1-/-;hTDP1 cells with camptothecin (screen for TDP1 inhibitors); actives 12% (n = 420,000); AID 686979; Potency, µM (titrated, usually from 46.2 µM), inactives show at the highest dose activity change, negative = growth inhibition, hits mostly inhibitors; chicken DT40 Tdp1-/-;hTDP1 cells + 20 nM CPT, ATP luminescence, 48 h; further: potency means the concentration at half of the fitted maximal effect; nearly all actives have a fitted effect of over 55% in size
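Chicken DT40 Tdp1-/- cells stably complemented with human TDP1 were seeded at 400 cells/well in medium containing 20 nM camptothecin, exposed to pin-transferred compounds, and grown at 37 °C for at least 48 hr. Viability was read as ATP luminescence.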
HT1080NT lethal: kills 2HG-producing HT-1080-NT fibrosarcoma cells | HT-1080-NT fibrosarcoma viability, CellTiter-Glo ATP luminescence, 48 h | Potency, µM (titrated, usually from 46.1 µM), inactives show top-dose activity, negative = less viability, usual class: cytotoxic | actives 1.6% (n = 360,000) | AID 686970;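 further: NT is the 2HG producing partner of a matched IDH1 knockdown line; potency means the concentration at half of the fitted maximal effect; 0% = DMSO-treated cells and -100% = media-only wells without cells; nearly all actives have a fitted effect of over 55% in size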
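Fibrosarcoma NT cells, 750 per well in 5% FBS RPMI, were exposed to compound for 48 hours. Viability: CellTiter-Glo luminescence.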
IL1B secr inh: inflammasome signaling inhibition, IL-1 beta readout | activity change, % at 57.5 µM | THP-1 LPS/ATP IL-1B secretion, AlphaLISA, 16 h; stronger effect = lower value | actives 4.7% (n = 360,000); in the data active means activity change below about -50%; inconclusive means mostly about -30% to -49%
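Secreted IL-1B measured by AlphaLISA bead assay after 16 h compound exposure of THP-1 cells; compounds (final up to 57.5 uM) added 1 h before LPS (250 ng/mL) and ATP (1.25 mM) stimulation; lower signal means less secretion.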
DT40 TDP1 no CPT: qHTS for Inhibitors of human tyrosyl-DNA phosphodiesterase 1 (TDP1): qHTS in cells in absence of CPT | DT40 Tdp1-/- hTDP1 cells, no CPT, ATP luminescence, 48 h | Potency, µM (top dose mostly 46.2 µM), without a hit: at the highest dose activity change, negative = growth inhibition, usual class: inhibitors | AID 686978, 2013 | actives 15% (n = 420,000); further: potency means the concentration at half of the fitted maximal effect; nearly all actives have a fitted effect of over 55% in size
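DT40 Tdp1-/-;hTDP1 cells, no CPT (DMSO vehicle only), 400 cells/well; compounds pin-transferred; ≥48 hr, 37 °C; CellTiter-Glo 30 min RT dark, luminescence read.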
HT1080 IDH1KD tx: toxicity to HT-1080 IDH1 knockdown cells (counter line); actives 2% (n = 360,000); AID 686971; HT-1080 IDH1 knockdown viability, ATP luminescence, 48 h; Potency, µM (top dose mostly 46.1 µM), for inactives: at the highest dose activity, negative = toxicity, usual class: cytotoxic;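 further: potency means the concentration at half of the fitted maximal effect; 0% = DMSO wells and -100% = cell-free medium wells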
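Cytotoxicity counter-line: IDH1KD HT-1080, 48 h, CellTiter-Glo. Curves classed by r2, magnitude and activity.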
An asterisk follows results filed as active; i = inactive; u = inconclusive; x = no result given; [ ] = dose if it differs, or a comment. Shown are actives, neighbours in structure and some others; about 19% of the full set was active somewhere. Unless noted, the call rests on the fitted dose curve; in most records, active means well fitted curve in the direction sought with a large enough effect; inconclusive means small, poorly fitted or top-dose-only effect, or another doubt; inactive means no such curve, though single readings can be large; an effect the other way counts as inactive or inconclusive. Unless noted, on the % scale 0 is the no-effect control and ±100 the full control effect.

SMILES | TDP1 cell CPT | HT1080NT lethal | IL1B secr inh | DT40 TDP1 no CPT | HT1080 IDH1KD tx
COc1ccc(-c2ccc(CCC(=O)O)n2-c2ccccc2OC)cc1 | u | 18.4µM* | 81.9 | 23.1µM* | 16.4µM*
CCCCC(O)c1ccccc1 (configuration not stated) | 3.7% | x | x | -12.3% | x
C=CCOc1ccc(C(=O)/C=C2/C(=O)Nc3ccccc32)cc1 | 16.4µM* | u | -91.7* | 13µM* | u
Fc1ccc(NC(=S)N/N=C/c2ccc(F)c(F)c2)c(F)c1 | -13.4% | 12.4% | u | -0.5% | 3.8%
CCn1c(SCc2nc3ccccc3s2)nc2cc(S(=O)(=O)N3CCOCC3)ccc21 | 29.1µM* | -21.7% | 11.9 | u | -3.7%
CCc1cccc2c(C(=O)CCl)c[nH]c12 | 14.6µM* | u | -94.7* | 20.6µM* | 14.6µM*
O=[N+]([O-])c1ccc2nc(-c3ccc(OC(F)F)cc3)cn2c1 | 24.7% | u | 16.0 | -5.9% | u
COc1ccc(N2C(=O)CSC23C(=O)N(CC(=O)NCCc2ccccc2)c2ccccc23)cc1 (configuration not stated) | 16.4µM* | x | x | u | x
COC(=O)c1cc(NC(=O)c2oc(=O)c3ccccc3c2-c2ccccc2)cc(C(=O)OC)c1 | 8.6% | x | x | 14.0% | x
CC(C)(C)OC(=O)N1CCC[C@H]1C(=O)N/N=C/c1ccc2ncccc2c1 | 4.3% | 13.3% | -17.4 | -3.5% | 5.8%
CCN(CC)c1ncnc2c1ncn2[C@H]1CN(Cc2ccc3c(c2)OCO3)C[C@@H](CO)O1 | u | -4.4% | -24.8 | u | -4.6%
Cn1c(NC(=O)C(C)(C)Oc2ccc(Cl)cc2)cc(=O)n(C)c1=O | 16.4µM* | -3.4% | 26.2 | u | 1.3%
O=C(CCc1ccccc1)NNC(=S)NC(=O)c1ccccc1 | 7.31µM* | u | 0.0 | 14.6µM* | 11.2µM*
CCOC(=O)c1c(NC(=O)COC(=O)Cn2cnc3c2c(=O)n(C)c(=O)n3C)sc(C)c1CC | 6.51µM* | -3.6% | 14.5 | -21.9% | -0.5%
CC(O)(c1cccnc1)c1nc(/C=C/c2ccccc2)cs1 (configuration not stated) | u | -14.8% | 41.2 | 20.6µM* | -18.5%
O=C1c2ccccc2C(Nc2ccccc2)N1Cc1ccc2c(c1)OCO2 (configuration not stated) | -0.6% | -20.7% | u | -12.7% | -28.4%
CS(=O)(=O)N1CCC(C(=O)NCc2ccc3c(c2)OCO3)CC1 | 0.7% | 10.7% | -5.1 | -22.1% | 11.6%
CC(=O)Nc1ccc(C(=O)N/N=C/c2ccccc2OC(=O)c2ccc(Cl)cc2)cc1 | 9.2µM* | u | 70.6 | 10.3µM* | 23.1µM*
O=C(Nc1ccccc1)c1ccc(Cn2cc(C(F)(F)F)ccc2=O)cc1 | -9.6% | u | 5.3 | -1.7% | -0.8%
Cn1ccnc1SCC(=O)Nc1cc(C(F)(F)F)ccc1N1CCOCC1 | -18.2% | -0.4% | -4.6 | -14.4% | -2.2%
CCc1ccc(/C=C2\Oc3cc(OS(C)(=O)=O)ccc3C2=O)cc1 | u | 3.7% | -19.7 | u | 13.5%
Oc1ccc(Br)cc1C1C=C(c2ccc3c(c2)OCO3)NC(c2ccc(Br)cc2)N1 (configuration not stated) | 10µM* | x | x | 7.94µM* | x
COc1ccc(-c2cc(NC(C)=O)c3ncc(-c4ccc(OC)c(OC)c4)n3c2)cc1OC | 18.4µM* | u | -19.4 | 14.6µM* | u
COc1ccc(CCNC(=O)C2CCN(C(=O)c3cccs3)CC2)cc1 | -5.4% | 3.0% | 33.7 | -21.1% | 7.8%
CCOC(=O)c1c(C)oc2nc(C)nc(N3CCN(c4ccc(C(C)=O)cc4)CC3)c12 | 5.8µM* | x | x | 2.91µM* | x
SMILES | TDP1 cell CPT | HT1080NT lethal | IL1B secr inh | DT40 TDP1 no CPT | HT1080 IDH1KD tx
CS(=O)(=O)c1ccc2nc(NC(=O)CC3CCCC3)sc2c1 | u | -29.0% | -24.5 | 13µM* | u
Cc1ccccc1-c1ncnn1-c1sc2c(c1C#N)CCCCC2 | -25.2% | x | x | -15.7% | x
COc1cccc(C(C)(O)c2nc(-c3cccc(NC(C)=O)c3)cs2)c1 (configuration not stated) | u | 1.0% | 5.4 | u | -3.7%
COc1ccc(/C=C/C(=O)NNC(=O)c2cc(C)oc2C)cc1 | 21.7% | -3.5% | -58.1* | -17.5% | -10.9%
CC(c1ccccc1)N1C(=O)c2ccc(C(=O)NCc3cccnc3)cc2C1=O (configuration not stated) | -16.9% | 5.4% | i | -21.0% | 3.9%
Cc1ccc(C)c(N2CCN(C(=O)CCS(=O)(=O)c3ccc4c(c3)CCN4C(=O)C3CC3)CC2)c1 | -16.9% | 24.6% | 0.0 | -14.4% | 0.7%
Fc1ccc(CNC(=S)Nc2ccc(Cl)cc2Cl)cc1 | u | -2.1% | -100.4* | u | 0.9%
CCOC(=O)N1CCN(C(=O)C(CC(C)C)NS(=O)(=O)c2ccc(C)cc2)CC1 (configuration not stated) | u | -2.2% | 26.0 | -7.9% | 1.0%
CCc1ccc(S(=O)(=O)c2c(C(=O)c3ccc(C)c(C)c3)cnc3ccccc23)cc1 | u | x | x | 13µM* | x
O=C(CCc1ccccc1)NCC1(c2ccccc2)CCCC1 | 10.6% | -6.0% | 23.2 | u | 8.3%
Cc1cc(Cl)c2oc(C(=O)N(C)CCCCN3CCOCC3)c(C)c2c1 | -18.5% | u | -7.3 | u | u
CCc1nc2c(OCc3ccccc3C(=O)OC)cccn2c1N(C)C(=O)c1cccs1 | u | -26.3% | 4.2 | 29.1µM* | -25.0%
Cc1ccc2c(c1)-c1c(c(C(=O)N3CCN(c4cc(C)ccc4C)CC3)nn1C)CS2 | u | x | x | 14.6µM* | x
COc1ccc(-c2ncnc(C(F)(F)F)c2-c2csc(C)n2)c(O)c1 | -18.2% | 0.5% | 25.0 | 6.9% | 8.1%
COCCNC(=O)C1(C)CCCN(C(=O)c2ccccc2OC)C1 (configuration not stated) | -3.8% | 28.4% | 14.8 | 1.8% | 10.5%
CC(C)CNC(=O)C(=O)NCC1CCCN1S(=O)(=O)c1cccs1 (configuration not stated) | 9.5% | 4.0% | 20.7 | 8.0% | 3.4%
CCCCn1c(N)c(N(CCOC)C(=O)C2CC(=O)N(Cc3ccco3)C2)c(=O)[nH]c1=O (configuration not stated) | -9.9% | 7.0% | 25.2 | 26.9% | 2.9%

Screening results deposited in PubChem by National Center for Advancing Translational Sciences (NCATS).
